Experimental findings from PubChem BioAssay (NCATS) are described below.

Active and inactive are the calls of the source. Calls follow the shape of the dose curve; as a rule, active = well fitted activation curve with a large enough effect; inconclusive = small, poorly fitted or top-dose-only effect; inactive = no such curve, though single readings can be large or run the other way.

Chain of Cytochrome P450 3A4 (Homo sapiens) (P08684 whole entry, looked up): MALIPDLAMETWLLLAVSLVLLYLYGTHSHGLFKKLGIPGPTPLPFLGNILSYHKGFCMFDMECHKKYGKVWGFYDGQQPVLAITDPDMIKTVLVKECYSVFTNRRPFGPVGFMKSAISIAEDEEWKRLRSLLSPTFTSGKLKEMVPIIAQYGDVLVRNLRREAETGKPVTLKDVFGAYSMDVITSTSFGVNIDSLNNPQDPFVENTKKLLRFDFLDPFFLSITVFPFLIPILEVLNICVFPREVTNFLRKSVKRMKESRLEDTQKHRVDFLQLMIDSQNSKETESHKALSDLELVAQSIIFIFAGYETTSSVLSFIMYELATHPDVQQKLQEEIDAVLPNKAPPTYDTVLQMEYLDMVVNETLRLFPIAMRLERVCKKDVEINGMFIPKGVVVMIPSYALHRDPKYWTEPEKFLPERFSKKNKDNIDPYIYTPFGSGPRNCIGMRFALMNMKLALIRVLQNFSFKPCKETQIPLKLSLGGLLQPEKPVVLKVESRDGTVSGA

The assay has as its target Cytochrome P450 3A4 (Homo sapiens) (UniProt P08684). As to the kind of experiment: qHTS Assay for Activators of Cytochrome P450 3A4 (AID 885). Also: nearly all actives have a fitted effect of over 65% in size. To be noted: recombinant CYP3A4, Luciferin-PPXE luminescence, 60 min; series mostly up to 57.1 µM. The method, then: NIH Molecular Libraries Screening Centers Network [MLSCN]
NIH Chemical Genomics Center [NCGC]
The P450 gene superfamily is involved in the metabolism and clearance of xenobiotics. This assay used human CYP3A4 to measure the dealkylation of luciferin-6' phenylpiperazinylyl (Luciferin-PPXE; […]) to luciferin. The luciferin is then measured by luminescence after the addition of a luciferase detection reagent. Luciferin-PPXE concentration in the assay was equal to its KM for CYP3A4. Inhibitors and some substrates limit the production of luciferin, and decrease measured luminescence; activators increase the production of luciferin and luminescence.
NCGC Assay Protocol Summary:
Two uL of enzyme and substrate mix (final concentrations: 20nM CYP3A4, 25uM Luciferin-PPXE, 200mM KPO4) were dispensed into a white, solid bottom 1536-well microtiter plate. 23nL of compound was transferred by a pin tool. The plate was incubated at RT for 10 min. Two uL of an NADPH regeneration solution (Promega supplied reagent) was dispensed and the reaction was allowed to continue for 60 min at RT. Then the reaction was stopped by reconstituted luciferin detection buffer. After another 20 min of incubation the plate was read on the ViewLux (Perkin Elmer) at 60 sec exposure and 2x2 binning. This protocol was carried out with Promega-Glo reagents and further information can be found at http://www.promega.com/tbs/tb325/tb325.pdf. Data were normalized to the to AC100 inhibition (57 uM ketoconazole).
Keywords: P450, CYP2D6, Luciferase, MLSMR, MLSCN, NIH Roadmap, qHTS, NCGC
(In general: In qHTS, concentration-response curves come from the screen itself.)
Consider `CCNc1ncc2nc(CCc3ccccc3)c(=O)n(CCC#N)c2n1`, for which the result was inactive.
To `COCCNc1ncnc2ccc(-c3ccccc3OC)cc12` belongs “inactive”; to `CN1CCN(c2ncc3nc(-c4cccs4)c(=O)n(CCc4ccccc4)c3n2)CC1`, “inactive”.
The entry for `COCCn1c(=O)c(CCc2ccccc2)nc2cncnc21` is “inactive”; for `COc1ccc(C2OCC3(COC(C)=O)C(C)C=C(C)C2C3C)cc1` (stereo not given) it is “inactive”.
Turning to `COCCn1c(=O)c(-c2ccccc2)nc2cnc(Oc3cccc(Cl)c3)nc21`, the result was inactive.
Take `CN1CCN(c2ncnc3ccc(-c4cccc(C#N)c4)cc23)CC1`: the outcome was inactive.
Take `Cc1cnc(CNc2ncnc3ccc(-c4ccc(N(C)C)cc4)cc23)cn1`: the result was inactive.
As to `N#Cc1cccc(-c2ccc3ncnc(NCc4cccs4)c3c2)c1`, the result was inactive.
As for `COc1ccc2[nH]cc(CCNc3ncncc3-c3ccccc3C(F)(F)F)c2c1`, the outcome was inactive.
In the case of `CN(C)c1ncc2ncc(=O)n(Cc3cccs3)c2n1`, the outcome was inactive.
Take `CCNc1ncc2nc(CCc3ccccc3)c(=O)n(C3CC3)c2n1`: the result was inactive.
Consider `COC(=O)[C@@]1(C)CCC[C@@]2(C)c3ccc(O)c(C(C)C)c3CCC21` (stereo not given in full), for which the result was inactive.
The entry for `COc1cccc(-c2nc(NC3CC3)c3ccccc3n2)c1` is “inactive”; for `CCOC(=O)C1(O)Oc2cc(OC)cc(OC)c2C(=O)C1c1ccccc1` (stereo not given) it is “inactive”; for `O=c1c(-c2ccccc2)nc2cnc(N3CCOCC3)nc2n1CCc1ccccc1` it is “inactive”.
To `COc1cc(/C=C/C(=O)N2CCC=CC2=O)cc(OC)c1OC` belongs “inactive”; to `COc1ccc2c(c1)OCC(Cc1ccc(OC)c(OC)c1)C2=O` (stereo not given), “inactive”.
Take `Cc1ccccc1-c1ccc2ncnc(-n3ccnc3)c2c1`: the result was inactive.
To `COc1ccccc1CNc1ncncc1-c1ccc2c(c1)OCO2` belongs “inactive”; to `CN(C)c1ccc(-c2nccc(Nc3ccc(F)cc3)n2)cc1`, “inactive”; to `Clc1ccccc1-c1nc(Nc2ccncc2)c2ccccc2n1`, “inactive”.
The entry for `COc1ccccc1CNc1ncnc2ccc(-c3cccc(NS(C)(=O)=O)c3)cc12` is “inactive”; for `CCNc1ncc2nc(-c3ccccc3)c(=O)n(CCC#N)c2n1` it is “inactive”; for `CN(C)c1ccc(-c2cncnc2NCCN2CCOCC2)cc1` it is “inactive”.
The entry for `Cc1nc2cnc(N3CCN(C)CC3)nc2n(CCc2ccccc2)c1=O` is “inactive”.
For the molecule `O=c1ccc2cc3ccoc3cc2o1`, the outcome was inactive.
`COc1ccc(Oc2ncc3nc(CCc4ccccc4)c(=O)n(CCC#N)c3n2)cc1`: the result was inactive.
The entry for `CN(C)c1ccc(-c2cncnc2NCCc2cnc[nH]2)cc1` is “inactive”; for `COc1ccc2[nH]cc(CCNc3ncnc4ccc(-c5ccccc5OC)cc34)c2c1` it is “inactive”; for `N#Cc1ccccc1-c1ccc2ncnc(NCc3cccnc3)c2c1` it is “inactive”.
To `CN(C)c1ncc2nc(CCc3ccccc3)c(=O)n(CCc3ccccc3)c2n1` belongs “inactive”.
The entry for `CN(Cc1ccco1)c1cc(-c2ccc3c(c2)OCO3)ncn1` is “inactive”; for `O=C1c2ccccc2C(=O)C1c1ccc2ccccc2n1` it is “inactive”.
Consider `Nc1nc(-c2ccc(Cl)c(Cl)c2)c(-c2ccncc2)s1`, for which the outcome was inactive.
The entry for `COc1cccc(Cn2c(=O)c(CCc3ccccc3)nc3cnc(N4CCN(C)CC4)nc32)c1` is “inactive”.
Consider `c1cn(-c2ncnc3ccc(-c4ccoc4)cc23)cn1`, for which the result was inactive.
As to `COc1ccc2[nH]cc(CCNc3cc(-c4cccc(C#N)c4)ncn3)c2c1`, the result was inactive.
To `COCCn1c(=O)c(-c2cccs2)nc2cnc(Oc3ccccc3)nc21` belongs “inactive”.
As to `O=c1cnc2cnc(N3CCOCC3)nc2n1Cc1cccs1`, the result was inactive.
